# Measurements reported in ChEMBL document CHEMBL4513149, “CO-ADD screening of MMV (CH) - MMV compounds” (2021).
# Measured potencies and affinities stand elsewhere.
# How the values were obtained:
# [1] = test system: Klebsiella pneumoniae; conditions: Concentration 20 uM; ASSAY_TEST Inhibition of Bacterial Growth; detection method Absorption (OD600); MEDIA CAMHB; plate type 384well; NBS; CORNING #3640; time 18 hr
# [2] = test system: Candida albicans; conditions: 20 µM
# [3] = test system: Cryptococcus neoformans; conditions: Concentration 20 uM; ASSAY_TEST Inhibition of Fungal Growth; detection method Resazurin; Absorption (OD600-OD570); plate type 384well; NBS; CORNING #3640
SMILES,Inhibition [1] [%],Inhibition [2] [%],Inhibition [3] [%]
COc1cncc(-c2cncc(N3CCN(c4ccncc4)CC3)n2)c1,19.7,3.12,4.32
O=C(NCCc1ccccc1)c1cc(-c2cccnc2)cnc1NCC1CC1,-2.11,6.13,-7.61
Nc1cccnc1Nc1ccc(Cl)cc1,2.25,1.73,-10.6
O=C(Nc1nc(-c2ccccn2)cs1)C1CC1c1ccccc1F (stereo unspecified),21.19,5.33,-9.59
CC(C)(C)C(=O)N(CCCCCCN1C[C@H](O)[C@@H](O)[C@H](O)[C@H]1CO)C1CCCCCC1,7.47,0.83,-2.01
O=C(Nc1cccc(-c2ccc(NCCCN3CCCC3)nc2)c1)c1ccccc1,8.2,3.22,16.14
Cc1cc(C)c2cc(C(=O)NC3CCCCCCC3)[nH]c2c1,18.42,3.94,-6.05
COC(=O)c1cccc2oc(-c3cccc(OC)c3NC(=O)c3cc(-c4ccccc4)on3)nc12,13.16,8.19,-3.51
CCC(Sc1nc2ccccc2o1)C(=O)Nc1nnc(C)s1 (stereo unspecified),-2.47,4.83,-9.17
Clc1ccc(CN2CCN(C3=NCCN3)CC2)cc1Cl,16.63,2.1,-10.37
O=C(NCCN1CCCC1)c1cc(NCCCCN2CCC(F)(F)CC2)nc2ccc(Cl)cc12,15.7,2.73,24.05
c1ccc(Oc2ccc(-c3cncc(-c4ccc5[nH]ccc5c4)n3)cc2)cc1,5.9,4.38,-8.14
